Experimental findings from the supplement of paper PMC10681739 are described below.

The assay has as its target T1, ETS1 (UniProt P14921).
T1 sequence: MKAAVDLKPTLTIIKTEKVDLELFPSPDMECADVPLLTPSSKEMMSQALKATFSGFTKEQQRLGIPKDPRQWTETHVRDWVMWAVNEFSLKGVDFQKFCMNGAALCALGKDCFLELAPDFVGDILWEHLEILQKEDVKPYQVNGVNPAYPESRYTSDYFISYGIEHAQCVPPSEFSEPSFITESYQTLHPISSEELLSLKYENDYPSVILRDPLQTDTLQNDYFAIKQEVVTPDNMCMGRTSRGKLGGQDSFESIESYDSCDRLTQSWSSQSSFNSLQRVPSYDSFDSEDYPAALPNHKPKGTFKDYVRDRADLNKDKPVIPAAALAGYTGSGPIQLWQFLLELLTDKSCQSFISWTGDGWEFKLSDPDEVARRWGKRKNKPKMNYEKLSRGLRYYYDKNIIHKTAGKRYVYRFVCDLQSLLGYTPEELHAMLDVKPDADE
Nature of the assay: TF binding intensity (PBM fluorescence), negative control probe (arbitrary fluorescence units); higher = stronger binding. How it is done: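 gcPBM negative-control 36-bp genomic probes lacking TF binding sites. Each was incubated with recombinant human ETS1 or RUNX1 alone and detected by antibody fluorescence. Values are medians over replicate spots (4 spots for the ETS1-RUNX1 arrays, 3 for the ETS1-ETS1 array). The probes sit in constant array flanks that are not printed.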
For the sequence “ACACATCAAAATGTCTGTGGTTTTTATGAAAAATAG (protein concentration 1 nM)”, the TF binding intensity amounted to 510.

“AAAATACTGCCTTCAAGTACTGTGACTCTTTTCAGG (protein concentration 10 nM)” had a TF binding intensity of 112. “GAAATCCAGGAGAAAAATGCAGGACAGTCAGAGTAA (protein concentration 10 nM)” showed a TF binding intensity of 106. “CGCCAGGGGGAGCAACAGAAATCCACACCAGGGAAG (protein concentration 10 nM)” returned a TF binding intensity of 173.

With “CTCTACCTACAAAAAGACTGCAATTGTGTTACCTTT (protein concentration 10 nM)”, the TF binding intensity is 132.

With “CCGGCTGTCTCCTGCACCCAGGTAAGCAGCGGCGCT (protein concentration 10 nM)”, the TF binding intensity was found to be 108. In turn, “TATTTCACGCAAATAAGCAGTGACTGAGGACACAGT (protein concentration 10 nM)” registered a TF binding intensity of 117. With “GGGCCGCGCCGAGGGGACCACGGGACGCCCTCCTTC (protein concentration 10 nM)”, the TF binding intensity was 102.

“AGGCATAACAGAAAAACCTCAACTTAAATAGTGCTG (protein concentration 1 nM)”: the TF binding intensity is 626. The sequence “AGTTTTTTGTTTTGAGCCGCAGTCTCGCTCTGTCGC (protein concentration 1 nM)” had a TF binding intensity of 351.

In the case of “CCACCGAGTGTTCTCGTTGCTCCACCGTAGCATCAG (protein concentration 10 nM)”, the TF binding intensity amounted to 124. The sequence “GCTATTTTCTCTGCTTGAACATACCGTGTACACACA (protein concentration 10 nM)” displayed a TF binding intensity of 178. For the sequence “AGGCCTCTGCTCTCCTGGAGCTCATGACAAGTAAAC (protein concentration 10 nM)”, the TF binding intensity is 118. As to “GTTCCAGGCATTGTACTGAGGGGAGGCCCTCCTGTG (protein concentration 10 nM)”, the TF binding intensity came out at 109. Sequence “ATAAAACACAGTGTACAGTGACCTTTTAATCACAAC (protein concentration 10 nM)” gave a TF binding intensity of 132. “AATATCTACAGGGCTCACTCTCCCATGCTCTTCAGG (protein concentration 10 nM)” came in with a TF binding intensity of 108.

Sequence “GTCAAAGGCTCTGCAGAGTCAAGTAGCCTCCCACTT (protein concentration 10 nM)” registered a TF binding intensity of 112. “ACTCATTAGCAGTGAGCCACAAAGACTCTCTGGAAG (protein concentration 1 nM)” had a TF binding intensity of 359. With “GGCTGAGGTGTCTGTGTTGGCAGCAGGAGCCTCTCT (protein concentration 10 nM)”, the TF binding intensity was found to be 128. With “TCCTCAGGGACGTGTGAGAACCTGGCTAGGCAAGAG (protein concentration 10 nM)”, the TF binding intensity is 135. Take “ATATATAGTAACCACATGATTAATAATAATAATGCA (protein concentration 10 nM)”: the TF binding intensity turned out to be 119.

Take “CCTTTGTTAGTGATTTGTGGTAGCTAATGTCGTAAT (protein concentration 1 nM)”: the TF binding intensity turned out to be 548. In turn, “TTCAAAGCACATTCACCCACATGATCCTATTGATCT (protein concentration 1 nM)” showed a TF binding intensity of 468. Turning to “ACTGCGCGCAGGGCCTGCAGCGGCAGCTGGACTGGG (protein concentration 10 nM)”, the TF binding intensity stood at 120. The figure for “TTTCAGAGGGAAAAGAATTTTGCCGTTCGCGTTCGA (protein concentration 10 nM)” is 113; for “GAGATGCAGCAGCGTCTCCCAGTCCTCACCGCGGCC (protein concentration 10 nM)” it is 112; for “ACGACTCTTCCCAAGCAGCGGGAGGATCTAGGCCCA (protein concentration 10 nM)” it is 102.

As to “GAAGAGCAGGCCTGGCGTCTGCCCGTGCCAGTGTTT (protein concentration 10 nM)”, the TF binding intensity turned out to be 102. Next, “TGAATGAGTCTTTTTTTGGCCATCTCTTTATGATTA (protein concentration 10 nM)”: 132. “CCTTGCCAATGTTTGTGTGGAGAGCACACGGGTGCT (protein concentration 10 nM)” returned a TF binding intensity of 116. “CAGAGGGGGCCTCTGGGGCAGCGGTGCTGGGAGCGG (protein concentration 10 nM)”: the TF binding intensity is 109. For “TCACTCTCTGGACAGGGCCCTCTGAGCAAGCAACCA (protein concentration 10 nM)”, the TF binding intensity came to 109. Consider “TCGAGTGGTGAGAAGGAGAAGGAGCGGCTGGGAGGC (protein concentration 10 nM)”, for which the TF binding intensity stood at 137.

With “TAAATAAATAAACACTTTAGCACATTGACTTTAGAG (protein concentration 10 nM)”, the TF binding intensity was determined as 111. For “ACCTGGCTGTCTGGCTCCTTACTTTCCACCATTTTC (protein concentration 10 nM)”, the TF binding intensity came to 132.

For the sequence “TGGAAAATAATATTTCAAGACCATAATATGGCTGCT (protein concentration 10 nM)”, the TF binding intensity worked out at 100. Take “CACACACTAAATCTCTGTACTAAATGAAAGGTTGCT (protein concentration 10 nM)”: the TF binding intensity was determined as 139. “GATGCTCTGATACGCGCTGAAAAGAAGTCAGGCTTC (protein concentration 10 nM)”: the TF binding intensity was found to be 134. Sequence “ACAGGCCCTCCAGGTGTTGAAACCATGCTGGGCTGA (protein concentration 10 nM)” yielded a TF binding intensity of 102. As for “GTGTGTGAGCGTGTACCCACAATGTGTAACTTAATT (protein concentration 1 nM)”, the TF binding intensity came out at 484.
